The text below walks through data of PubChem BioAssay (NCATS).

Inconclusive results are not listed. The source made the active and inactive calls. Unless noted, calls follow the shape of the dose curve; as a rule, active = well fitted curve in either direction with a large enough effect (not every such curve was filed as active); inconclusive = small, poorly fitted or top-dose-only effect, or another doubt; inactive = flat fitted curve, though single readings scatter. A value given as a limit tells only on which side of the number the result lay.

In experiment [1] the target is Lysosomal acid glucosylceramidase (Homo sapiens) (UniProt P04062). Briefly: Glucocerebrosidase-p2 (AID 348; in the data active = potency below about 10 µM; also: potency is read from the fitted curve at half-maximal effect). The following applies: purified GBA, blue fluorogenic substrate, 40 min. In outline: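 Normal human glucocerebrosidase (0.2 nM) with blue fluorogenic substrate (80 uM final) in citrate/phosphate pH 5.9 with 10mM sodium taurocholate, 0.01% tween-20; 40 min RT, NaOH/glycine stop; fluorescence Ex 365/Em 440; AC50 from a titration from 0.6 nM upwards.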

Experiment [2] is described as follows: AP1 Signaling Pathway (AID 357). Also: % is scaled to controls: 0 for no effect and ±100 for the full control effect. As to conditions: ME-180 AP-1-bla reporter, EGF-induced, beta-lactamase ratio, 5 h; at 7.69 µM (top of the series) unless noted. In outline: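 Cells are seeded overnight, exposed to compound titrations and an EC50 level of EGF for 5 hours at 37 °C, then loaded with CCF4 dye for 2.5 hours. Beta-lactamase activity under the AP-1 element is read as a blue/green ratio.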

Experiment [3] can be described thus: NFAT Signaling Pathway (AID 444).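 Also: carbachol stimulus at about its EC50 of 1 µM final; % is scaled to controls: 0 for no effect and ±100 for the full control effect.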 The following applies: Jurkat NFAT-bla M1, carbachol, beta-lactamase ratio, 5 h; at 7.69 µM (top of the series) unless noted. In outline: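 Jurkat cells carrying an NFAT-driven β-lactamase reporter and co-transfected muscarinic M1 receptor were treated with compound plus carbachol (1 uM final, an EC50 level) for 5 h at 37 °C. CCF4 loading followed for 1 h at RT; 460/530 nm ratio gave %activity.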

The nature of experiment [4]: Stat Signaling Pathway (AID 446).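 Also: ME-180 cervical cancer cells given 40 pM IL-6 alongside compound; SIE-controlled beta-lactamase reporter measured as 460/530 nm FRET emission ratio; % is scaled to controls: 0 for no effect and ±100 for the full control effect.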 As to conditions: ME-180 (cervical carcinoma) SIE beta-lactamase reporter, IL-6 stimulated, 5 h; at 7.69 µM (top of the series) unless noted. In short, it runs like this:
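Normalization used AC90 stimulation (300 pM IL-6) and AC90 inhibition (125 nM pan-JAK inhibitor at 40 pM IL-6). The underlying signal is SIE-driven beta-lactamase in ME-180 cells after 5 h IL-6 exposure with compound.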

In experiment [5] the target is Glucocorticoid receptor (Homo sapiens) (UniProt P04150). Kind of experiment: GR-EFC Redistribution (AID 451; calls by dose curve; also: potency is read from the fitted curve at half-maximal effect). The following applies: CHO-K1 GR-EFC translocation, beta-gal luminescence, 2 h. In short, it runs like this: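 CHO-K1 cells stably expressing nuclear-localized β-gal enzyme acceptor and GR fused C-terminally to the enzyme donor fragment; ligand-driven nuclear translocation restores β-gal by complementation. Compounds titrated up to 46 uM final, 2 h at 37 °C; luminescence read.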

Experiment [6] concerns the target Mitogen-activated protein kinase 10 (Mus musculus) (UniProt Q61831). Kind of experiment: JNK3 AlphaScreen Assay (AID 530).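 Also: kinase came from lysate of stimulated human HepG2 cells; % is scaled to controls: 0 for no effect and ±100 for the full control effect.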 The following applies: JNK3 lysate, c-Jun phosphorylation; series mostly up to 57.1 µM. In short, it runs like this: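 Biotinylated GST-cJun(1-79) served as substrate for JNK3 in HepG2 lysates stimulated with IL-1beta and TNF-alpha. ATP was 10 uM final, pH 7.6. Ser73 phosphorylation was quantified by AlphaScreen (680 nm excitation).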
In general terms: Alpha assays give light when donor and acceptor beads are brought close together.

In experiment [7] the target is 3',5'-cyclic-AMP phosphodiesterase 4B (Homo sapiens) (UniProt Q07343). Briefly: qHTS Assay for Inhibitors of PDE-IV (AID 607; active = well fitted activation curve with a large enough effect in the main read-out, with a control signal flat, not every such curve was filed as active; also: % of control where 0% means no effect). As to conditions: HEK293 ACTOne CNG channel cells, membrane potential fluorescence; series mostly up to 22.9 µM. In outline:
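HEK293 ACTOne cells with CNG channel (1000/well), endogenous PDE4; membrane potential dye, compounds up to 22.9 uM final. Fluorescence Ex 535/Em 590; RO 20-1724 (100 uM final) as reference.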
(Quantitative high-throughput screening tests each substance at several concentrations.)

A short description of experiment [8]: qHTS Assay for Lipid Storage Modulators (AID 1519; calls by dose curve). As to conditions: Drosophila S3 cells, BODIPY lipid droplet/cell ratio, laser cytometry, cells loaded with oleic acid; for activity change, negative = inhibition: at 57.5 µM (top of the series). In outline: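 Cells seeded at 5,000 per well were treated with compounds over a concentration series and loaded with oleic acid (400 uM, as added). Lipid droplet fluorescence (488 nm excitation, 500-530 nm channel) was read by laser-scanning cytometry and normalized to 20 uM Triacsin C.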

Experiment [9] is described as follows: Primary qHTS for small molecule stabilizers of the endoplasmic reticulum resident proteome: Secreted ER Calcium Modulated Protein (SERCaMP) assay (AID 1508630; active = well fitted curve in the direction sought with a large enough effect; an effect the other way counts as inactive or inconclusive; also: % is scaled to controls: 0 for no effect and ±100 for the full control effect). As to conditions: SH-SY5Y GLuc-SERCaMP (Gaussia luciferase released on ER calcium loss) secretion, thapsigargin, luminescence; series mostly up to 38.4 µM. In outline: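 The SH-SY5Y reporter protocol was run at 3 concentrations up to 38.3 uM (primary) or 11 concentrations (follow-up): 16 h compound, 100 nM thapsigargin for 4 h, then extracellular luciferase luminescence.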

The target of experiment [10] is Cytochrome P450 1A2 (Homo sapiens) (UniProt P05177). Kind of experiment: p450-cyp1a2 (AID 410; calls by dose curve; also: potency is read from the fitted curve at half-maximal effect;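 as to activity change, negative = inhibition: -100% = full effect of reference inhibitor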). As to conditions: recombinant CYP1A2, luciferin-ME demethylation, luminescence; series mostly up to 57 µM. In outline: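 20nM CYP1A2, 100uM Luciferin-ME (=Km), 100mM KPO4; cpd 10 min RT; +NADPH regen, 60 min RT; stop/detect 20 min; luminescence. Normalized to furafylline 57 uM = full inhibition.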

Experiment [11] has as its target Cytochrome P450 3A4 (Homo sapiens) (UniProt P08684). Kind of experiment: qHTS Assay for Activators of Cytochrome P450 3A4 (AID 885; active = well fitted curve in the direction sought with a large enough effect; an effect the other way counts as inactive or inconclusive; also: nearly all actives have a fitted effect of over 65% in size). As to conditions: recombinant CYP3A4, Luciferin-PPXE luminescence, 60 min; series mostly up to 57.1 µM. In short, it runs like this: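 Human CYP3A4 dealkylates Luciferin-PPXE to luciferin, which luciferase detection converts to light. Substrate was at its KM (25uM), buffer 200mM KPO4, reaction 60 min at RT.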

For experiment [12], the target named is Glucocorticoid receptor (Homo sapiens) (UniProt P04150). Briefly: GR-GFP Redistribution (AID 450;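 active = compounds whose dose series gives a full or clear partial fitted curve of increased nuclear translocation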; also: potency is read from the fitted curve at half-maximal effect). The following applies: U2OS GR-GFP nuclear translocation, laser cytometry, 2 h.
For experiment [13], the target named is Ubiquitin carboxyl-terminal hydrolase 1 (Homo sapiens) (UniProt O94782). Kind of experiment: Inhibitors of USP1/UAF1: Pilot qHTS (AID 504865; active = well fitted curve in the direction sought with a large enough effect; an effect the other way counts as inactive or inconclusive;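 also: rhodamine fluorescence freed from ubiquitin-rhodamine substrate followed over time; top concentration of the series differs between compounds; % is scaled to controls: 0 for no effect and ±100 for the full control effect; nearly all actives have a fitted effect of over 35% in size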). As to conditions: purified USP1/UAF1, Ub-rhodamine cleavage fluorescence; series mostly up to 54.9 µM. In outline:
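USP1/UAF1 complex (1nM) preincubated with compound 15 min at room temperature, then Ub-Rho substrate (150nM final) added. Fluorescence read kinetically at 480/540 nm, 6 reads every 60 seconds. Buffer: 50mM HEPES pH 7.8, 0.5mM EDTA, 0.1 mg/ml BSA, 1mM TCEP, 0.01% Tween-20.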

The target in experiment [14] is Cytochrome P450 2C9 (Homo sapiens) (UniProt P11712). Kind of experiment: qHTS Assay for Inhibitors and Substrates of Cytochrome P450 2C9 (AID 883; active = well fitted curve in the direction sought with a large enough effect; an effect the other way counts as inactive or inconclusive; also: % is scaled to controls: 0 for no effect and ±100 for the full control effect; nearly all actives have a fitted effect of over 60% in size). The following applies: recombinant CYP2C9, luciferin-H luminescence, 60 min; series mostly up to 57.1 µM. In short, it runs like this:
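A luminogenic readout tracked human CYP2C9 (10nM) converting deoxyluciferin (100uM, at KM) in 25mM KPO4 during 60 min at 37C with regenerated NADPH. Values normalized to 57uM sulphaphenazole as complete inhibition.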

The target of experiment [15] is Cytochrome P450 3A4 (Homo sapiens) (UniProt P08684). Kind of experiment: qHTS Assay for Inhibitors and Substrates of Cytochrome P450 3A4 (AID 884; active = well fitted curve in the direction sought with a large enough effect; an effect the other way counts as inactive or inconclusive; also: nearly all actives have a fitted effect of over 50% in size; also: potency is read from the fitted curve at half-maximal effect). The following applies: recombinant CYP3A4, Luciferin-PPXE luminescence; series mostly up to 57.1 µM. In outline:
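Luminescent readout of luciferin produced by CYP3A4 (20 nM) dealkylation of Luciferin-PPXE, 25 uM (its KM). NADPH-driven reaction ran 60 min at RT after 10 min compound preincubation; data scaled to 57 uM ketoconazole as 100% inhibition.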

For experiment [16], the target named is Cytochrome P450 2D6 (Homo sapiens) (UniProt P10635). Briefly: qHTS Assay for Inhibitors and Substrates of Cytochrome P450 2D6 (AID 891; active = well fitted curve in the direction sought with a large enough effect; an effect the other way counts as inactive or inconclusive;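 also: luciferin methyl ether substrate demethylated by CYP2D6 with NADPH regeneration; % is scaled to controls: 0 for no effect and ±100 for the full control effect; nearly all actives have a fitted effect of over 60% in size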). The following applies: recombinant CYP2D6, luciferin-ME EGE luminescence; series mostly up to 57.1 µM. In short, it runs like this:
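Luminescent read-out of luciferin formed by 5 nM human CYP2D6 demethylating 30 uM Luciferin-ME EGE (Km level) over 60 min at room temperature after NADPH regeneration addition. Data normalized to full inhibition by 1.43 uM quinidine.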

The target of experiment [17] is Cytochrome P450 2C19 (Homo sapiens) (UniProt P33261). Briefly: qHTS Assay for Inhibitors and Substrates of Cytochrome P450 2C19 (AID 899; active = well fitted curve in the direction sought with a large enough effect; an effect the other way counts as inactive or inconclusive; also: % is scaled to controls: 0 for no effect and ±100 for the full control effect; nearly all actives have a fitted effect of over 60% in size). The following applies: recombinant CYP2C19, luciferin-H EGE luminescence; series mostly up to 57.1 µM. In short, it runs like this: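 NADPH-dependent conversion of Luciferin-H EGE (10uM, at KM) by 5nM enzyme in 50mM KPO4, 60 min at 37C following 10 min compound preincubation. Stopped with luciferin detection buffer; luminescence read after 20 min.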

[18] abbreviates: measured here: cell count channel max response.
Where [19] appears, read: measured here: lipid channel max response.

Cytochrome P450 1A2 (Homo sapiens), sequence (P05177 whole entry, looked up): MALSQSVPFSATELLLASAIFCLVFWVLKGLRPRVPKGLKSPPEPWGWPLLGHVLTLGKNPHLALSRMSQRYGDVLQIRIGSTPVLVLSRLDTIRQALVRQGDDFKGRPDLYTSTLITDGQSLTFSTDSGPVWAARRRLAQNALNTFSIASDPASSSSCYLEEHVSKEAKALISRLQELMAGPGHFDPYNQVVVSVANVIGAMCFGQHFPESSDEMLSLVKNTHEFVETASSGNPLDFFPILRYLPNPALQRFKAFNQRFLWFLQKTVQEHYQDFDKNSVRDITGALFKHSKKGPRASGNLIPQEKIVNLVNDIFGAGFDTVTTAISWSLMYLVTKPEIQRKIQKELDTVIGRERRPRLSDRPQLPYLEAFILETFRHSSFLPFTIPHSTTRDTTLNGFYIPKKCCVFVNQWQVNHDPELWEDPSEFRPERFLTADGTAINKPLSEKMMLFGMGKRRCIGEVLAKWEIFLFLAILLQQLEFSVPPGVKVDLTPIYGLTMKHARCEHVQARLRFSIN
Lysosomal acid glucosylceramidase (Homo sapiens), sequence (P04062 whole entry, looked up): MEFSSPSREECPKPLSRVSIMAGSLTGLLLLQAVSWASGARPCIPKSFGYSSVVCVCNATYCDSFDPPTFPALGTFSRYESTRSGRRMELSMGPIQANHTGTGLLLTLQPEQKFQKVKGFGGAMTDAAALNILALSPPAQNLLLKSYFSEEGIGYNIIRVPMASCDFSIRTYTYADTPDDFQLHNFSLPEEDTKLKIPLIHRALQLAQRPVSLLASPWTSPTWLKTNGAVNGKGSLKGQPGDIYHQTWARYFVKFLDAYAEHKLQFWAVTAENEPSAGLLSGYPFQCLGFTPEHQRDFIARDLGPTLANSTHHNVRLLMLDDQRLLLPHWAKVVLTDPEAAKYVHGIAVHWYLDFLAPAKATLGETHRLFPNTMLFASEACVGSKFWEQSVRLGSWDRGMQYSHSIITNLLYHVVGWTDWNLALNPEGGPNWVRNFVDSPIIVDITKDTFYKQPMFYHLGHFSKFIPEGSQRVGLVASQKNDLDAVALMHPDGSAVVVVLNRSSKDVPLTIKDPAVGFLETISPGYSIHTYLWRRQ
Cytochrome P450 3A4 (Homo sapiens), sequence (P08684 whole entry, looked up): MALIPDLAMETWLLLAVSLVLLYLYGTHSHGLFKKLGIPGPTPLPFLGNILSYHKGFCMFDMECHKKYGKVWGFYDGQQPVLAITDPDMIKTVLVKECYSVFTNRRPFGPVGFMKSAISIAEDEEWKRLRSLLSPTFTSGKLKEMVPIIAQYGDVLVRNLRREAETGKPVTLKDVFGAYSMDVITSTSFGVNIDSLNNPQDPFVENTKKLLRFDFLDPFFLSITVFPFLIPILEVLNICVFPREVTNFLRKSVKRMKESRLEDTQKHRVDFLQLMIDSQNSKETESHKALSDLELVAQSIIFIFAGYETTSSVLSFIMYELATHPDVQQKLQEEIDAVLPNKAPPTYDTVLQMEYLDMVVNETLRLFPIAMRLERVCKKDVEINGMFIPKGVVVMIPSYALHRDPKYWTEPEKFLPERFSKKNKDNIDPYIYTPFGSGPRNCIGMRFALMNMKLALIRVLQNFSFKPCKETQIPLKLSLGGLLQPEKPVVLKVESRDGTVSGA
3',5'-cyclic-AMP phosphodiesterase 4B (Homo sapiens), sequence (Q07343 whole entry, looked up): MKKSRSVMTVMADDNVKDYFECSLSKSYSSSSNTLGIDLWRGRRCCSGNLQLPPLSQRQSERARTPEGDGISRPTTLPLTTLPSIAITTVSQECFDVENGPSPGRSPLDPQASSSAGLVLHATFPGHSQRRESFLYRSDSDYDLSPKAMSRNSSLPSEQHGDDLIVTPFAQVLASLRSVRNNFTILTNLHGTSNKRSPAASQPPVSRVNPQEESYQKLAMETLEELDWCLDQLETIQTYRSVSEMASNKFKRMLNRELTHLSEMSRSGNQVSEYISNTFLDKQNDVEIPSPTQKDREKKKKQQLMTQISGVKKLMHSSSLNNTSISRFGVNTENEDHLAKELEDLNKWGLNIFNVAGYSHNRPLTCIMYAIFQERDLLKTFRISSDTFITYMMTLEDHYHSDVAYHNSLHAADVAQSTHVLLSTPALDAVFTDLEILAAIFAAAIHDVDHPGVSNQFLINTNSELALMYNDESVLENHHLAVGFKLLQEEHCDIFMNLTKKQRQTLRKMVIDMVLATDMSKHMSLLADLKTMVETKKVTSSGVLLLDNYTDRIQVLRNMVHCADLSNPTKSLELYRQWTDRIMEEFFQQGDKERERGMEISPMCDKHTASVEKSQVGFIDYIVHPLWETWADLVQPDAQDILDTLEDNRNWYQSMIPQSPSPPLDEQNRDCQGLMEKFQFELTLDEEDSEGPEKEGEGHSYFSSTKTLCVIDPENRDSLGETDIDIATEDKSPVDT
Glucocorticoid receptor (Homo sapiens), sequence (P04150 whole entry, looked up, the tested form may be a part): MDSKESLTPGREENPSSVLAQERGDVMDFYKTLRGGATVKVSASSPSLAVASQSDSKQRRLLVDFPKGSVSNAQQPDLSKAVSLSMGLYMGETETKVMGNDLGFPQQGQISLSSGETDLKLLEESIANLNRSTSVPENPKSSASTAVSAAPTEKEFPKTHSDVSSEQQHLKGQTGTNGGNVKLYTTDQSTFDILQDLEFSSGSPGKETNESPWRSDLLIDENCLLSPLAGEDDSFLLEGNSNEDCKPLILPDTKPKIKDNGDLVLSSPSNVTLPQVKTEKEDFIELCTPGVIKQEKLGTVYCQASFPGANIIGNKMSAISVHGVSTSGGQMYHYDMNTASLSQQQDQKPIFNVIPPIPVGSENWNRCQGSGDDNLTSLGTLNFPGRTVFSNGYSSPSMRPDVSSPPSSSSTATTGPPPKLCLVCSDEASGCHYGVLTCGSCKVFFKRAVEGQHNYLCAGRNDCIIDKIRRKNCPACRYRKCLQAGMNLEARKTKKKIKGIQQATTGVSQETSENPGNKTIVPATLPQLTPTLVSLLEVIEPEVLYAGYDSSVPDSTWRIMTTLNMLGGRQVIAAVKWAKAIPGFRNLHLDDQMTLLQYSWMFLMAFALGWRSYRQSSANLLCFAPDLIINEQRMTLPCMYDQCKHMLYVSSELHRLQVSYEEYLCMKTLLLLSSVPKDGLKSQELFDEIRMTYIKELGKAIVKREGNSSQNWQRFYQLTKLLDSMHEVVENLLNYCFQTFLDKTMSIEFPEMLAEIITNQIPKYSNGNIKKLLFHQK
Ubiquitin carboxyl-terminal hydrolase 1 (Homo sapiens), sequence (O94782 whole entry, looked up): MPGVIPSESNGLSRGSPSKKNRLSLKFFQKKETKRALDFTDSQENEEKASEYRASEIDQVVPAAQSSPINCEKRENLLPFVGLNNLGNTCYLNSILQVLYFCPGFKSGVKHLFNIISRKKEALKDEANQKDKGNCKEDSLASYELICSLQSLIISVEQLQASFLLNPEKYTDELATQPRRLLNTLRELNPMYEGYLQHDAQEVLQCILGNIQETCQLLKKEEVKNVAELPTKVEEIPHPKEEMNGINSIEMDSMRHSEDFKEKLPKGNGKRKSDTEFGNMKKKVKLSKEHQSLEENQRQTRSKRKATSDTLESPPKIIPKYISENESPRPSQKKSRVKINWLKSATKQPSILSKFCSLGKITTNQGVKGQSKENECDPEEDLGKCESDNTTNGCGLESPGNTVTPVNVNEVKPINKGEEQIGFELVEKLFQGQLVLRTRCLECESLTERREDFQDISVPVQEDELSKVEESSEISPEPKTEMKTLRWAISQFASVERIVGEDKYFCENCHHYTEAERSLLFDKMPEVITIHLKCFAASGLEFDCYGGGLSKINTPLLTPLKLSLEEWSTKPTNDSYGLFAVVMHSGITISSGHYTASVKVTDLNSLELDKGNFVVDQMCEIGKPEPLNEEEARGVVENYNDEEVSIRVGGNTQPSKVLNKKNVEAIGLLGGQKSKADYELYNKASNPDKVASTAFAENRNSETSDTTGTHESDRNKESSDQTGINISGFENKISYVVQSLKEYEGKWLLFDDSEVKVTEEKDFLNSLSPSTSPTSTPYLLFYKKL
Cytochrome P450 2C9 (Homo sapiens), sequence (P11712 whole entry, looked up): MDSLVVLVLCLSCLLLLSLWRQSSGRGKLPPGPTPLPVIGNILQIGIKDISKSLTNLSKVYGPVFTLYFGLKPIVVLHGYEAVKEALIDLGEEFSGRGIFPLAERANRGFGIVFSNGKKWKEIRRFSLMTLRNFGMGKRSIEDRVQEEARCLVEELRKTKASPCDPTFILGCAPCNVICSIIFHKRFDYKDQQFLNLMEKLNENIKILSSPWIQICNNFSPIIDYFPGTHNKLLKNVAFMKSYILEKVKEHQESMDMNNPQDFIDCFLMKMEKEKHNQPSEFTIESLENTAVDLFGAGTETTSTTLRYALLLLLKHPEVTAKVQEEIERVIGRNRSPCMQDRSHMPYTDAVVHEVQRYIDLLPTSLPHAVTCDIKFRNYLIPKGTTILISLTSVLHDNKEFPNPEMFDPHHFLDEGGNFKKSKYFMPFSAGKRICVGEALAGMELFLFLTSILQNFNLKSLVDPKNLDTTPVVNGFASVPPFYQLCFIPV
Cytochrome P450 2C19 (Homo sapiens), sequence (P33261 whole entry, looked up): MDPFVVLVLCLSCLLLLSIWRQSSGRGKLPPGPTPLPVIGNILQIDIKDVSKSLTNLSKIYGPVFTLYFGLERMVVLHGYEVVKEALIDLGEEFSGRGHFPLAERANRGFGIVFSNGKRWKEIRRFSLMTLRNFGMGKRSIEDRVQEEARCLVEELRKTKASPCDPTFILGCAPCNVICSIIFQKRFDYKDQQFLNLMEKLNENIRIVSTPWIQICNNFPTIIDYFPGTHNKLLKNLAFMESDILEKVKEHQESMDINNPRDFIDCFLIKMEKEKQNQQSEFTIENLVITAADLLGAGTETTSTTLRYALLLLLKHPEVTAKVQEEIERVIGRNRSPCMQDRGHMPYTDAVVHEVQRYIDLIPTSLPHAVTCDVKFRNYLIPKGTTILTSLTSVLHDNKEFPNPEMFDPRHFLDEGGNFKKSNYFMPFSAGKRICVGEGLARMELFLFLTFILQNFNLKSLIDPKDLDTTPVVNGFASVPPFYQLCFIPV

In the case of `O=C(Nc1ccccc1)N1CC2(CCN(C(=O)c3cccc(F)c3)CC2)C1`, the Potency is > 11.4 µM (inactive) in experiment [1] and > 46 µM (inactive) in experiment [5]. Moreover, the activity change, negative = inhibition in [2] was 13.2% (inactive); in experiment [3] it was 14.3% (inactive); in [8], 5.53% (inactive). The activity, negative = inhibition in [4] was 0.524% (inactive). Moreover, the outcome in experiment [6] was inactive. The Potency result in experiment [7] and in experiment [9] was “inactive” in each case. Also, the max response in experiment [8] (setting [18]) came to 9.88%; in [8] (setting [19]) it was 20.2%.
For `COCC(=O)N1CCC2(CCCN(Cc3cc(C(F)(F)F)cc(C(F)(F)F)c3)C2)CC1`, in [1], the Potency is > 11.4 µM (inactive). In addition, the activity change, negative = inhibition in [2] was -15.5% (inactive); in experiment [3] it was -0.717% (inactive); in experiment [8], -0.278% (inactive). For the same molecule, the Potency entry in experiment [10], in experiment [7], in experiment [11] and in experiment [9] was “inactive” throughout. The activity, negative = inhibition in experiment [4] is 3.96% (inactive). Besides, the molecule was classed as inactive in experiment [6]. Further, the max response in [8] (setting [18]) was 26.3%; in experiment [8] (setting [19]), 28.3%.
On to `COc1ccc(-n2c(=O)cnc3cnc(N(C)C)nc32)cc1`, for which the Potency is > 11.4 µM (inactive) in [1], 5.01 µM (active) in [10], > 9.22 µM (inactive) in experiment [12] and > 46 µM (inactive) in [5]. The activity change, negative = inhibition in experiment [2] is -17.5% (inactive); in [3], 15.7% (inactive). Also, the activity, negative = inhibition in experiment [4] was -7.93% (inactive). Besides, the molecule was classed as inactive in experiment [6]. In addition, the Potency entry in experiment [11], in [13] and in [9] was “inactive” throughout.
Turning to `COc1ccc(C(=O)N2CCC3(CC2)CN(C(=O)NC(C)C)C3)cc1`, the Potency in [1] is > 11.4 µM (inactive); in [5], > 46 µM (inactive). Also, the activity change, negative = inhibition in [2] was -5.05% (inactive); in [3] it was 12.7% (inactive). Also, the Potency result in experiment [10], in experiment [7] and in experiment [9] was “inactive” each time. Moreover, in [4], the activity, negative = inhibition was 0.0305% (inactive). Further, in experiment [6], the molecule was classed as inactive.
On to `Cc1noc(C)c1C(=O)N1CCC2(CC1)CCN(c1cccc(-c3ccccc3)c1)CC2`, for which the activity change, negative = inhibition in [2] was -13.8% (inactive); in [3] it was -2.13% (inactive); in experiment [8], -7.36% (inactive). Moreover, the Potency entry in [10], in [7], in experiment [14], in experiment [15], in [16] and in [17] was “inactive” each time. In addition, the Potency entry in experiment [9] was “inactive”. In experiment [5], the Potency is > 46 µM (inactive). Moreover, the result in experiment [6] was inactive. Moreover, the values for the max response in experiment [8] (setting [18]) and in [8] (setting [19]) were -11.4% and -15.8%, respectively.
As for `COc1ccc(CNc2ncncc2-c2cccnc2)c(OC)c1`, the Potency in experiment [1] was > 11.4 µM (inactive); in experiment [10], 3.16 µM (active); in experiment [12] it was > 46 µM (inactive); in [15], 0.501 µM (active). Besides, the activity change, negative = inhibition in experiment [2] is 3.11% (inactive); in experiment [3], 4.08% (inactive); in experiment [14], 26.1% [at 2.29 µM] (inactive). In experiment [4], the activity, negative = inhibition is 0.586% (inactive). The result in [6] was inactive. Besides, the Potency entry in experiment [7], in [11], in [13] and in [9] was “inactive” throughout.
Regarding `O=C(Nc1cccc(F)c1)N1CC2(CCN(S(=O)(=O)c3ccccc3)CC2)C1`, the activity change, negative = inhibition in [2] was -8.31% (inactive); in experiment [3], 22.6% (inactive); in experiment [8], -4.83% (inactive). For the same molecule, the Potency entry in [10], in experiment [7] and in experiment [9] was “inactive” each time. Moreover, the activity, negative = inhibition in [4] is -14.1% (inactive). The Potency in [5] is > 46 µM (inactive). Moreover, in experiment [6], the molecule was classed as inactive. Further, the max response was -8.16% in [8] (setting [18]) and -11.8% in experiment [8] (setting [19]).
For `COC(=O)N1CCC2(CCN(C(=O)NC(C)C)CC2)CC1`, the activity change, negative = inhibition in [2] was -1.37% (inactive); in experiment [3] it was -29.8% (inactive); in [8] it was 2.86% (inactive). The values for the Potency in experiment [10] and in experiment [5] were 20 µM (active) and > 46 µM (inactive), respectively. Moreover, in [4], the activity, negative = inhibition was -1.69% (inactive). Besides, the molecule was classed as inactive in experiment [6]. Further, the Potency entry in [7] and in experiment [9] was “inactive” throughout. The max response in [8] (setting [18]) stood at 7.58%; in experiment [8] (setting [19]), 13.7%.
